In PubChem BioAssay AID463173 (ICCB-Longwood Screening Facility, Harvard Medical School, 2010):
The campaign covered roughly 52,000 compounds. About 4,300 (8.3%) were called active. Rule as the data show it: active = survival mostly below about 52% (no sharp cut-off); inactive = mostly above about 56%. What follows is part of a selection rich in actives, with near analogues and random picks from the rest.

What follows are compounds tested on DeltatarO mutant (assay: S. aureus survival, RN4220 and DeltatarO strains – OD600, teichoic acid synthesis inhibitors, primary screen (AID 463173)). Conditions: S. aureus RN4220 wild type/DeltatarO growth, OD600, 18 h, stronger effect = lower value, screened at 18.75 µg/mL (by protocol).
For `COc1ccccc1NC(=O)Cn1nnc(C(=O)Nc2ccccc2Br)c1N`, the survival was 89% (inactive). For `CCC1CN(S(=O)(=O)c2cc(-c3cc(C)no3)ccc2OC)c2cc(Cl)ccc2O1` (centres undefined), the survival was 62% (inactive). For `Cc1ccc(CNC(=O)Cc2c(C(=O)O)c(C)cn2C)cc1`, the survival was 89% (inactive). With `CCc1ccccc1N(CC)C(=O)c1cc2c(s1)-c1ccccc1SC2` the survival was -1% (active). For `CCc1ccc(CN(Cc2ccco2)c2cnc(S(C)(=O)=O)nc2C(=O)Nc2ccccc2Cl)cc1`, the survival was 101% (inactive). With `O=S(=O)(c1ccccc1)N1CCC(n2cnc3ccccc32)CC1` the survival was 78% (inactive). For `COc1ccc(OCc2nc3ccccc3n2Cc2ccccc2Cl)cc1`, the survival was 39% (active). `CCOc1ccccc1NC(=O)C1=C(C)Nc2ncnn2C1c1cccs1` (centres undefined) was tested, and the survival was 37% (active). In the case of `CC(=O)c1cccc(NC(=O)c2nc(-c3ccccc3)n(-c3cccc(Cl)c3)n2)c1`, the survival is reported as 68% (inactive). With `COC(=O)c1ccc([C@H]2Nc3ccc(S(=O)(=O)Nc4cccc(C)c4)cc3[C@H]3C=CC[C@H]32)cc1` the survival was 50% (inactive). In the case of `CCCn1cnc2cc(NCc3ccccc3OCC)ccc21`, the survival is reported as 35% (active). For `CCOc1ccc2oc(=O)cc(CN3CCN(C(=O)c4ccc(Cl)cc4)CC3)c2c1`, the survival was 86% (inactive). With `Cc1ccc(C)c(N2CCN(C(=O)c3ccc4c(Cl)c5c(nc4c3)CCCC5)CC2)c1` the survival was 98% (inactive). With `COc1ccc(C(=O)NCC(c2cccnc2)N2CCN(c3ccccc3F)CC2)cc1OC` (centres undefined) the survival was 86% (inactive). With `COc1ccc(NC(=O)CC2NCCNC2=O)c(OC)c1` (centres undefined) the survival was 77% (inactive). With `O=C1CN(C(=O)c2c(F)cccc2Cl)C(c2ccc(F)cc2)c2cc(Br)ccc2N1` (centres undefined) the survival was 42% (active). For `CCn1c(=O)c2cc(C(=O)N(CC(C)C)CC(C)C)sc2c2ccccc21`, the survival was -4% (active). In the case of `CCOc1ccc(NC(=O)CCNS(=O)(=O)c2ccc3c(c2)CCCC(=O)N3)cc1`, the survival is reported as 66% (inactive). `CCc1ccc(S(=O)(=O)Nc2cc3c(C(=O)OCc4ccccc4)c(C)oc3c3ccccc23)cc1` was tested, and the survival was 60% (inactive). For `CC(C)COc1ccc(C(=O)N2CCN(CCc3ccccn3)CC2)cc1`, the survival was 63% (inactive). `Cc1cc(=O)n(Cc2cccc(Cl)c2)c2c1c(C)nn2C` was tested, and the survival was 102% (inactive). In the case of `Cc1ccc(C)c(Cn2c(C(C)NC(=O)c3ccccc3)nc3ccccc32)c1` (centres undefined), the survival is reported as 88% (inactive). In the case of `CC(C)(C)c1ccc(OCC(=O)N(Cc2ccco2)Cc2ccccc2F)cc1`, the survival is reported as 78% (inactive). In the case of `COc1ccc(NC(=O)c2oc3c(c2C)-c2nn(Cc4c(F)cccc4Cl)cc2CC3)c(OC)c1`, the survival is reported as 72% (inactive). In the case of `Cc1ccc(NC(=O)CCc2nc3cccnc3n2-c2ccccc2)cc1Cl`, the survival is reported as 64% (inactive). For `COc1cccc(CNC(=O)c2cnc(N3CCCCC3)c3ccccc23)c1`, the survival was 86% (inactive). With `COc1ccc2sc(N)nc2c1` the survival was 93% (inactive). `COc1ccc(CCNC(=O)c2c(O)nc3c(C)cccn3c2=O)cc1OC` was tested, and the survival was 91% (inactive). For `COc1ccc(CN2C(=O)N(c3ccc(F)cc3)C(=O)C2CC(=O)Nc2ccccc2)cc1` (centres undefined), the survival was 77% (inactive). `CCC(=O)N1CCc2cc(Br)cc(S(=O)(=O)N3CCC(C(=O)NC(C)(C)C)CC3)c21` was tested, and the survival was 84% (inactive). In the case of `Cc1ccc(CNC(=O)CSc2c3c(nc4cc(Cl)ccc24)CCCC3)cc1`, the survival is reported as 80% (inactive). For `COc1cc(C)ccc1OCCSc1nc2ccc(NC(=O)c3ccc4c(c3)OCO4)cc2s1`, the survival was 64% (inactive). `O=C(Cn1c(SCc2ccccc2F)nc2ccncc21)Nc1ccccc1C(F)(F)F` was tested, and the survival was 66% (inactive). For `Cc1ccc(Sc2c(C)nn(C(=O)c3ccc(Cl)cc3)c2C)cc1`, the survival was 19% (active). In the case of `CCCCOC(=O)c1ccc(Nc2nnc(-n3nc(C)cc3C)c3ccccc23)cc1`, the survival is reported as 98% (inactive). With `CCOC(=O)C1=C(CS(=O)(=O)c2ccc(OC)c(Cl)c2)NC(=O)NC1c1cccc(OC)c1` (centres undefined) the survival was 59% (inactive). With `CCOc1ccccc1NC(=O)c1cc2cc3cc(C)ccc3nc2s1` the survival was 91% (inactive). In the case of `COc1cccc(CNC(=O)C(=O)NCC(c2ccco2)S(=O)(=O)c2cccs2)c1` (centres undefined), the survival is reported as 94% (inactive). For `CCn1cc(C(=O)N(C)Cc2ccccc2)c(=O)c2cc(S(=O)(=O)N3CCc4ccccc4C3)ccc21`, the survival was 65% (inactive). In the case of `Cc1ccc(-c2cn3cccc(C)c3n2)cc1NS(=O)(=O)c1ccccc1`, the survival is reported as 41% (active). With `CCN1CCN(c2oc(-c3ccc(COc4ccc(C)cc4)o3)nc2C#N)CC1` the survival was 38% (active). For `CCC(CC)C(=O)Nc1nnc(SCc2cc(=O)c3ccccc3[nH]2)s1`, the survival was 115% (inactive). `CCN1CCOC(=O)C1CC(=O)Nc1ccc(Br)cc1` (centres undefined) was tested, and the survival was 44% (active). With `Cc1ccc(-c2noc(-c3ccc(N4CCC(C)CC4)c([N+](=O)[O-])c3)n2)cc1` the survival was 85% (inactive). With `CC(C)(C)c1ccc(C(=O)NCC(=O)OCc2cc(=O)n3nc(C4CC4)sc3n2)cc1` the survival was 85% (inactive). For `COc1ccc(-n2ccn(Cc3ccccc3Cl)c(=O)c2=O)cc1OC`, the survival was 61% (inactive). In the case of `COc1ccccc1-c1cc(C(F)(F)F)nc(S(=O)(=O)CCCC(=O)Nc2ccccc2F)n1`, the survival is reported as 70% (inactive). In the case of `CCOc1ccc(-n2c(-c3ccc(Br)cc3)cc3c2CC(C)(C)CC3=O)cc1`, the survival is reported as 17% (active). For `Cc1ccc(C)c(NC(=O)C2CCN(S(=O)(=O)c3c(C)noc3/C=C/c3cccs3)CC2)c1`, the survival was 63% (inactive). `COc1ccc(NC(=O)c2c(C)oc3ccc(O)c(CN4CCCCCC4)c23)cc1Cl` was tested, and the survival was 94% (inactive). `CCc1ccc(NC(=O)Cn2c(C(=O)OC)cc3oc(C)cc32)cc1` was tested, and the survival was 65% (inactive). In the case of `CCn1cc(C(=O)N2CCN(c3ccccc3F)CC2)c(=O)c2cc(S(=O)(=O)N(C)C3CCCCC3)ccc21`, the survival is reported as 79% (inactive). In the case of `CCN(CC)Cn1nc(-c2ccccc2Cl)oc1=S`, the survival is reported as 77% (inactive). `COc1ccc(CNC(=O)c2ccc(Cn3c(=O)c4cccn4c4cccnc43)cc2)cc1OC` was tested, and the survival was 67% (inactive).
